E coli growth-1 – reduces bacterial viability in AddAB counter-screen; E. coli V3065 growth, OD600 absorbance, 18 h; inhibition, % at 11.9 µM; 0.27% of 330,000 active; AID 449728;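 active = inhibition above the campaign's mean inhibition across all tested compounds plus 3 SD, cut at about 9.9% in these data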;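 note: uninfected addAB+ strain grown without phage in ampicillin broth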
phage Ecoli inh – E. coli growth loss with phage present. growth absorbance. inhibition, % at 11.9 µM. 0.26% of 360,000 active; in the data active = inhibition above about 11%
AddAB inh – less growth of phage-infected E. coli with AddAB; E. coli expressing H. pylori AddAB, absorbance growth; AID 435030; inhibition, % at 11.9 µM; 0.29% of 330,000 active; in the data active = inhibition above about 12%
Tat export inh – inhibitors of E. coli Tat protein transport; E. coli MC4100 TorA-mCherry Tat export, fluorescence; inhibition, % at 10 µM; 0.036% of 340,000 active; AID 488895;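 active = mean replicate inhibition at least 50% and at least half of replicates individually reaching 50%; inconclusive = only one of the two criteria met; inactive = neither criterion met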;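 note: exported cargo escapes ClpAP degradation while cytoplasmic cargo is degraded and loses fluorescence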
E coli growth-2 – inhibitors of Escherichia coli growth | OD600, 23 h; stronger effect = lower value | OD600 absorbance (no concentration beside the values) | 0.21% of 330,000 active;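 active = OD600 absorbance below the run mean of sample wells minus 3.6 SD, in any replicate, cut at about 0.56 in these data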
RecBCD conf – growth loss of phage-infected V66 E. coli, RecBCD confirmation screen. AID 651982. 45% of 890 active. E. coli V66 + T4 2- phage, growth OD. shares compounds with phage Ecoli inh. inhibition, % at 11.9 µM;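 active = mean inhibition over triplicates exceeding the hit threshold derived in the original primary screen, cut at about 11% in these data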
Ecoli viability – counter-screen for RecBCD inhibitors: inhibitors of bacterial viability | shares compounds with phage Ecoli inh | 29% of 890 active | E. coli viability, absorbance (OD) growth | inhibition, % at 11.9 µM | AID 651983; in the data active = inhibition above about 20%;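 note: E. coli strain V66 grown with compound alone and no phage infection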
AddAB phage OD – growth loss of phage-infected AddAB E. coli, RecBCD counter-screen; shares compounds with phage Ecoli inh; E. coli expressing H. pylori AddAB + T4 phage, OD growth; gene 2 mutant T4, recBCD-deleted host; inhibition, % at 11.9 µM; 45% of 890 active; AID 651984;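 active = mean inhibition above the solvent-only control wells' mean plus 3 SD, cut at about 22% in these data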;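 note: higher means less bacterial growth from phage killing when AddAB is blocked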
Numbers stand for hits; i = inactive; ? = inconclusive; nt = not tested or not shown. Sampled rows, rich in hits. Any-hit rate of the full collection: about 0.51%.

SMILES	E coli growth-1	phage Ecoli inh	AddAB inh	Tat export inh	E coli growth-2	RecBCD conf	Ecoli viability	AddAB phage OD
CCc1ccc(NC(=O)CCC(=O)N2CCSc3ccccc32)cc1	i	14	i	i	i	i	i	i
CN(C)CCNc1cccc2sc3ccc(O)cc3c(=O)c12	nt	13.4	nt	nt	nt	i	i	i
Cc1[nH]nc(C(=O)NN=Cc2ccccc2Cl)c1N=NN(C)C	nt	14	nt	i	nt	i	i	42
C=CCC(CC(=O)NCCO)C(=O)NC(COC(=O)C(CC=C)Cc1ccc(F)cc1)Cc1ccccc1 (stereo not given)	nt	nt	nt	nt	i	nt	nt	nt
COc1ccc(NC(=O)N(C)CC2Oc3ccc(NC(=O)Nc4ccc5c(c4)OCO5)cc3C(=O)N(C(C)CO)CC2C)cc1 (stereo not given)	nt	nt	nt	nt	i	nt	nt	nt
OCC[n+]1ccc(C=Cc2c[nH]c3ccccc23)cc1	nt	nt	nt	nt	i	nt	nt	nt
COc1ccc(OC)c(C(=O)Cn2nnc(-c3ccc(N4CCOCC4)cc3)n2)c1	i	12.1	i	i	i	i	i	i
COc1nccnc1NS(=O)(=O)c1ccc(N=Cc2c(C)[nH]n(-c3ccccc3)c2=O)cc1	i	i	i	i	i	nt	nt	nt
CCOc1cc(C=N/N=C2/NC(=O)C(CC(=O)O)S2)ccc1OCc1ccc(Cl)cc1 (stereo not given)	nt	nt	nt	nt	i	nt	nt	nt
COC(=O)C1C[C@@]2(O)C(O)C(O)C(O)CC2N1Cc1ccccc1OS(=O)(=O)c1ccc(C)cc1 (stereo not given in full)	nt	nt	nt	nt	i	nt	nt	nt
CCC(=O)Nc1ccc(CCC(=O)N2CCCC2)cc1	i	24	i	i	i	i	i	i
O=C(COc1ccccc1)NC1C(=O)N2C(C(=O)O)=C(Cl)CSC12 (stereo not given)	i	i	i	i	i	nt	nt	nt
Nc1nc(Cl)nc2c1ncn2C1OC(CO)C(O)C1O (stereo not given)	nt	i	nt	nt	i	nt	nt	nt
CC(=O)C1CCC2C3C=CC4=CC(=O)CC[C@@]4(C)C3CC[C@]12C (stereo not given in full)	nt	nt	nt	nt	i	nt	nt	nt
O=C(NNc1cc(Cl)ccc1Cl)c1cccs1	i	54	i	i	i	i	i	i
Cn1cc(S(=O)(=O)N2CCC(C(N)=O)CC2)c(=O)n(C)c1=O	i	94	i	i	i	i	i	i
CC(=NNc1nc2ccccc2o1)c1ncccn1	nt	30.3	nt	i	nt	28.9	36.2	i
CC(=NNC(=O)c1ccc(CN2CCc3ccccc3C2)cc1)c1ccccc1O	nt	nt	nt	nt	i	nt	nt	nt
O=C1c2ccccc2NC(c2ccc(-c3cccc(F)c3)o2)N1O (stereo not given)	i	12.3	i	i	i	i	i	i
O=C(Nc1ccccc1)Nc1ccc(Br)c(Cl)c1	i	12	i	i	i	i	i	i
FC(F)(F)c1cccc(NC(=S)NCC2COc3ccccc3O2)c1 (stereo not given)	i	11.6	i	i	i	i	i	i
CN(CC(=O)Nc1cccc(F)c1)C(=O)CC1CCCCC1	i	11	i	i	i	i	i	i
c1cc(-c2ccsc2)n2ccnc2c1	nt	10.9	nt	nt	nt	i	i	i
C=CCNC(=S)NNC(=O)c1ccc(OCCC)cc1	i	i	i	i	i	nt	nt	nt
Fc1cccc(Cl)c1C=NNc1c(Cl)cncc1Cl	nt	nt	nt	nt	i	nt	nt	nt
SMILES	E coli growth-1	phage Ecoli inh	AddAB inh	Tat export inh	E coli growth-2	RecBCD conf	Ecoli viability	AddAB phage OD
CC(=O)NC(c1ccc(C)cc1)c1cc(Cl)c2cccnc2c1O (stereo not given)	nt	21	nt	i	nt	12	i	i
Nc1nc(=O)n(C2CC(O)C(CO)O2)cc1F (stereo not given)	nt	87	nt	?	nt	78	77	90
CNCCCCOc1ccccc1-c1ccccc1	i	21	i	i	i	i	i	i
N#Cc1c(Nc2ccccc2)[n+]([O-])c2ccc(Cl)cc2[n+]1[O-]	nt	13	nt	i	nt	16	i	49
O=C(Nc1cccc(F)c1)Nc1cccc(Cl)c1	i	14	i	i	0.41	13	i	i
N#CCCN(C(=O)CSc1nc2ccccc2c(=O)[nH]1)c1ccc(F)cc1	i	12	i	i	i	i	i	i
Cc1nc(NN=Cc2ccccn2)sc1C	nt	nt	nt	nt	i	nt	nt	nt
O=C(O)c1ccc(S(=O)(=O)/N=C2\C=C(Nc3ccccc3F)C(=O)c3ccccc32)cc1	i	13	i	i	i	i	i	i
COc1cccc(NN=C(C#N)S(=O)(=O)C(C)(C)C)c1	nt	nt	nt	nt	i	nt	nt	nt
O=C(O)c1cccc(NC(=S)NC(NC(=O)c2ccco2)C(Cl)(Cl)Cl)c1 (stereo not given)	i	i	i	i	i	nt	nt	nt
Cc1nc(C)c(C(=O)NN=Cc2cc(Br)ccc2O)s1	nt	nt	nt	nt	i	nt	nt	nt
O=C(N/N=C/c1cc2c3c(c1O)CCCN3CCC2)c1ccccc1O	nt	24.9	nt	i	nt	i	i	i
CCc1cccc2c1Sc1ccccc1CC2N1CCNCC1 (stereo not given)	i	i	i	i	i	nt	nt	nt
CC(=NNc1ccc(S(=O)(=O)N2CCOCC2)cc1[N+](=O)[O-])C(C)C	nt	nt	nt	nt	i	nt	nt	nt
Oc1ccc(/C=N/NC(=S)Nc2cccnc2)c(O)c1O	nt	14.7	nt	i	nt	11.3	i	32.5
CCc1ccc(/C=C/C(=O)c2cc(Br)ccc(=O)c2O)cc1	i	14	i	i	i	i	i	i
O=C1CCN(Cc2ccccc2)CCN1C(CSc1ccccc1)c1ccccc1 (stereo not given)	nt	nt	nt	nt	i	nt	nt	nt
CCOc1ccc(/C=C/C(=O)c2cc(Br)ccc(=O)c2O)cc1	i	16	13	i	i	i	i	i
O=[N+]([O-])c1cc2c(ccc3occc32)o1	nt	101	nt	nt	nt	102	103	102
O=c1[nH]cnc2c1ncn2C1OC(CO)C(O)C1O (stereo not given)	nt	i	nt	i	i	nt	nt	nt
COc1ccc(-n2c(O)c(C=NNS(=O)(=O)c3ccc(C)cc3)c3ccccc3c2=O)cc1OC	nt	nt	nt	nt	i	nt	nt	nt
COC(=O)c1ccc(NC(=O)Nc2ccc([N+](=O)[O-])cc2)cc1	i	13.7	i	i	0.425	i	i	i
C#CCOCCOCCOCCNc1nc(N2CCN(C(=O)C(C)n3cc(CCC(=O)O)nn3)CC2)nc(N2CCN(C(=O)C(Cc3ccc(O)cc3)n3cc(CCO)nn3)CC2)n1 (stereo not given)	nt	nt	nt	nt	i	nt	nt	nt
CNC(=O)Nc1cccc(C(F)(F)F)c1	i	i	i	i	i	nt	nt	nt
O=[N+]([O-])c1cccc(CN2C(Cc3ccccc3)COCCS2(=O)=O)c1 (stereo not given)	nt	nt	nt	nt	i	nt	nt	nt
Cc1ccc(NC(=O)Nc2ccc(F)cc2)cc1Cl	i	11.6	i	i	i	i	i	i
CC1(c2ccccc2)CC(C)(C)N2C(=O)C(=C3SC(=S)NC3=O)c3cccc1c32 (stereo not given)	nt	nt	nt	nt	i	nt	nt	nt
CCOc1ccc(-n2nnc3c(=O)n(CC=Cc4ccccc4)cnc32)cc1	nt	nt	nt	nt	i	nt	nt	nt
CC1CCCC(C)N1c1nnc(NC(=O)c2cc(-c3ccc(Br)cc3)on2)s1 (stereo not given)	i	95	i	i	nt	i	i	i
Cc1nnc(NS(=O)(=O)c2ccc(N)cc2)s1	i	12.1	i	i	i	i	i	26.6
